KDM5B inhibitor: blocks human KDM5B histone demethylase activity; KDM5B demethylase, FDH-coupled NADH fluorescence (FDH is formaldehyde dehydrogenase); Potency, µM (series often up to 57.7 µM), hits mostly inhibitors; 220,000 tested, 2.6% active; active = well fitted inhibition curve with a large enough effect; also: 0% is about no effect; nearly all actives have a fitted effect of over 70% in size
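Coupled FDH/NAD⁺ fluorescence readout. KDM5BΔAP 200 nM final; compound titration, 10 min RT preincubation; substrate mix 12.5 µM H3K4me3, 25 µM 2-OG, 50 µM Fe(II), 100 µM ascorbate, 0.25 mM NAD⁺, 0.25 U/mL FDH; ΔRFU over 30 min.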
* = called active by the depositor; i = inactive. The sample as a whole holds a higher share of hits than the screen did. Potency is read from the fitted curve at half-maximal effect.

SMILES | KDM5B inhibitor
CC(=O)Nc1cc(-c2cc(C(=O)NCc3cc(C)on3)c3c(c2)N(C)CCO3)ccn1 | i
CC(=O)N1CCN(c2cc(-c3noc([C@@H]4CCCN4Cc4ccc(C(F)(F)F)cc4)n3)ccn2)CC1 | 28µM*
O=C(O)c1cc(-c2cccc(CO)c2)cc(S(=O)(=O)N2CCOCC2)c1 | i
COc1cc2c(cc1OC)C(C[C@H]1CN(C(=O)Cc3ccccc3)CC[C@H]1CC(=O)O)=NCC2 | i
O=c1ncn(CC2CC2)c2ccc(-c3ccc4c(c3)OCO4)nc12 | i
Cc1oc(-c2ccccc2)nc1CC(=O)NCC1CCCO1 (centres undefined) | i
c1ccc(-c2nc(C3CC3)no2)c(OC2CNC2)c1 | i
Cc1ccc(CNC(=O)C2CCN(c3cc(C(F)(F)F)ncn3)CC2)cc1 | i
Cc1ccc(-c2noc(-c3nc(-c4cccnc4)no3)n2)cc1 | i
CC(C)Cn1c(Oc2ccc(Cl)cc2)nc2c1c(=O)n(C)c(=O)n2C | i
CCOC(=O)C1(Cc2ccc(F)cc2F)CCCN(C(=O)c2c(C)nc3ncccn23)C1 (centres undefined) | 32µM*
O=C(c1ccccn1)N1CCC2(CC(c3cccc(C(F)(F)F)c3)=NO2)C1 (centres undefined) | i
Cn1cc(-c2cccnc2)c2nc(COc3ccccc3)cn2c1=O | i
O=C(NC1CC1)c1cc(-c2ccccc2C(F)(F)F)nc2onc(C3CCNC3)c12 (centres undefined) | i
COCc1cccc(-c2n[nH]c3c2CC(=O)N(CC2CC2)C3)c1 | i
CC1(COc2ccc3[nH]ccc3c2)COc2ccc(C(=O)NCc3cccs3)cc2N1 (centres undefined) | 40µM*
CCn1c(C)cc(C(=O)COC(=O)c2csc(NCc3ccccc3)n2)c1C | i
O=C(c1cn2ccsc2n1)N1CC[C@H](CO)[C@@H](O)C1 | i
CCc1noc(-c2cn(C3CCN(C(=O)c4ccc(C)cc4C)C3)nn2)n1 (centres undefined) | i
Cn1nccc1C(=O)N1CC(COc2ccccc2)C2(C1)CN(c1ccccc1)C2 (centres undefined) | i
Cc1ccc(C(=O)NCCN2CCOCC2)cc1S(=O)(=O)N1CCCCC1 | i
CC(C)=CCn1c(-c2ccccc2Cl)cn2cc(C(=O)NCCCO)nc2c1=O | i
CCOc1cc(=O)n2c(c1C(=O)NCCCN1CCCc3ccccc31)CCCCC2 | 11µM*
O=C(Cc1c[nH]c2ccccc12)N[C@H](Cc1ccccn1)C1CC(O)C1 (some centres undefined) | i
CNc1nc(-c2c(C(=O)OC)c(C)n(C3CC3)c2C)cs1 | i
SMILES | KDM5B inhibitor
O=C(NCCc1nnc2n1CCCCC2)Nc1ccccc1F | i
CC1(C(=O)NCc2ccncc2)CCCc2cnc(Nc3ccccc3F)nc21 (centres undefined) | i
COCC(=O)N[C@@H]1CN(Cc2ccncc2)C[C@H]1CN(C)C | 25µM*
CCc1noc(-c2cccn3c(CNC(=O)c4cc(F)ccc4F)nnc23)n1 | 28µM*
CC(C)NC(=O)c1ccc(-c2ccc(N3CCCCCC3)nc2)cc1 | i
CN(Cc1ccccc1)C(=O)c1nc2ccccn2c1CNCCCOc1cccnc1 | i
Cc1noc(C)c1[S+](=O)([O-])N(C)Cc1ccc(-c2ccccc2)cc1 | i
Cc1cccc(CNC(=O)C2CC(c3ccc(F)c(C)c3)CN(C(=O)c3ccccc3)C2)c1 (centres undefined) | i
N#Cc1ccc(CN2CCC[C@H]2c2nc(-c3ccnc(N4CCOCC4)c3)no2)cc1 | 35µM*
CN1CCOc2c(C(=O)NCCc3cnc[nH]3)cc(-c3ccccc3F)cc21 | 32µM*
O=C(NCCn1cc(-c2cncnc2)nn1)c1ccc(F)cc1 | i
O=C(NC1CCCC1)N1CC(Oc2ccccc2-c2nc(-c3ccccc3)no2)C1 | 28µM*
O=C(Nc1nc2ccccc2s1)C1CC(=O)N(c2n[nH]c3cccc(F)c23)C1 (centres undefined) | i
CC1CCN(C(=O)CN(c2cc(Cl)cc(Cl)c2)S(=O)(=O)c2ccccc2)CC1 | i
Cc1ccc(S(=O)(=O)N(C)CC(=O)Nc2ncc(Cc3ccc(F)cc3)s2)cc1C | i
COc1cc(Cl)ccc1C(=O)NCc1nnc2c(-c3nc(C4CC4)no3)cccn12 | i
CCOC(=O)C(O)(NC(=O)NC(C)=O)C(F)(F)F (centres undefined) | i
CC(C)(C)c1ccc(C(CC(=O)O)NC(=O)c2ccc(F)cc2)cc1 (centres undefined) | i
CCN1CCN(CCN2CC3(CCN(C(=O)[C@H](C)NC)CC3)OC2=O)CC1 | i
Cc1ncc(C(=O)N[C@H]2CC[C@H]2NC2CCCC2)c(-c2ccccc2)n1 | i
O=C(Nc1cccc(-c2ccc(N3CCOCC3)nn2)c1)Nc1cccc(C(F)(F)F)c1 | i
CCOc1cc(/C=N/NC(=O)C(=O)NCC2CCCO2)ccc1OCC(=O)N1CCOCC1 (centres undefined) | i
COc1ccccc1CC(=O)NC(c1ccccc1)c1ccccc1 | i
COc1ccc(OCC2(C)COc3ccc(C(=O)N(C)C)cc3N2)cc1 (centres undefined) | i
CC(C)(C)OC(=O)N1CC(Nc2ccc(Cl)cc2)C1 | i
SMILES | KDM5B inhibitor
COc1ccc(CCc2nc3nccc(-c4ccco4)n3n2)cc1OC | i
CNC(=O)c1ccc(-c2nc(CN3CCN(C(=O)Nc4ccc(OC)cc4OC)CC3)c(C)o2)cc1 | i
Cc1ccc(NC(=O)N2CCCC(Cn3cnc4cccnc43)C2)c(Cl)c1 (centres undefined) | i
Cn1ncc(CN2CCc3[nH]cnc3C2c2cccc(C#N)c2)c1C1CC1 (centres undefined) | i
CNc1c(NS(=O)(=O)c2ccc(C)c(C)c2)c(=O)oc2ccccc12 | i
CCOCCCNC(=O)C1CCCC(C(=O)NCCCOCC)C1 (centres undefined) | i
O=C(C1CCCN1c1nc2ncccc2o1)N1CCOCC1 (centres undefined) | 28µM*
CCCc1nnc(C[C@@H]2C[C@@H](C(C)C)[C@H](CNc3cccnc3)C=C2C)o1 | 10µM*
Cc1ccc(CNC(=O)c2noc(-c3ccc4c(c3)OCO4)n2)cc1 | 35µM*
Cc1cnn(CC(=O)N2CCC3(CC2)CN(c2ncccn2)CC3CO)c1 (centres undefined) | 35µM*
O=C(NC1CCCC1)C1CCCN(C(=O)c2ccc3cc[nH]c3c2)C1 (centres undefined) | i
COc1ccccc1CC(=O)N1CCC[C@H]1c1nc(-c2ccc(OC)c(OC)c2)no1 | i
CC(C)(Oc1ccc(Cl)cc1)C(=O)Nc1cc(C(C)(C)C)no1 | i
COc1ccccc1-c1nc(C(=O)NCc2ccc3c(c2)OCO3)n2ccccc12 | 25µM*
Cc1ccc(-c2ncc(CCNC(=O)c3ccccc3)[nH]2)cc1 | i
COC[C@@H]1CN(c2cnccn2)C[C@H]1C(=O)Nc1ccc(OC)nc1 | 25µM*
O=C(NCc1ccco1)N1CCc2n[nH]c(=O)n2CC1 | i
COc1ccc(Cc2nc3ccc(C(=O)NCCc4ccccn4)cc3o2)cc1OC | i
O=C(Cc1ccc2c(c1)OCO2)N1CCCn2nc(C(O)CO)cc2C1 (centres undefined) | i
CCCn1nc(C)cc1-c1nn2c(-c3cc(F)ccc3F)nnc2s1 | i
COCCCNc1ccnc(-c2nnc(C)n2-c2ccccc2)c1 | i
COc1cccc(CNC(=O)c2ccc3c(c2)NC(=O)CS3)c1 | i
COCc1nncn1C1CCN(S(=O)(=O)c2ccc(Cl)c(C)c2)CC1 | i
CC(C)CNc1ccc2c(n1)C(C)(C(=O)NC1COC1)CN(Cc1ccccc1)C2 (centres undefined) | 32µM*

Compound activity as filed in PubChem BioAssay.
